Data: ChEMBL document CHEMBL4513216, “Probing the Open Global Health Chemical Diversity Library for Multistage-Active Starting Points for Next-Generation Antimalarials” (ACS Infect Dis, 2020)
Screen size: about 68,000 compounds; about 2,700 (4%) showed an effect of 50% or more. The full list was thinned out, with strong results kept by preference.

tested on: Plasmodium berghei; test: Screen against P. berghei liver stage (PbLuc), transformed with Luciferase, at 2uM; format: functional, HepG2; settings: tested at 2 uM

SMILES	INHIBITION [%]
Cc1noc(CCNS(=O)(=O)N2CCCC2c2ccc(C)o2)n1 (stereo not drawn)	20.34
CC(OCC1CC1)C(=O)N1CCCN(c2nc3ccccc3[nH]2)CC1 (stereo not drawn)	-38.2
O=C(CN1CCC(c2cccc(F)c2)C1)NCC(F)(F)F (stereo not drawn)	20.28
O=C(c1cccnc1Oc1ccc(Cl)cc1)N1CC[C@@H](O)C1	18.2
CCCc1nnc(N2CC[C@](C)(O)[C@H](C)C2)s1	40.28
Cc1cccc(CN2CC3(CCN(C4CCOC4)CC3)OCC2=O)n1 (stereo not drawn)	15.98
Cn1nccc1C(=O)N1CCC(c2ncc(Cl)cc2S(C)(=O)=O)CC1	76.78
CCOC(=O)N1CCc2ccccc2C12CCNCC2	4.38
CNc1nc(C(=O)N2CCCn3nc(C(=O)N4CCCC4)cc3C2)cs1	-38.39
CC(=O)c1c(C)nn(S(=O)(=O)c2ccc(C)cc2)c1C	39.45
Cc1ccc2oc(SCC(N)=O)nc2n1	-30.1
Cc1cccc(C2(CNC(=O)c3ccnc(N(C)C)c3)CCOCC2)c1	-3.96
CCOc1nnc(CN2CCN(CCOC)C(CC)C2)s1 (stereo not drawn)	-8.54
CCc1nnc2n1CCN(C=C1NN=C(c3occc3C)O1)C2	-27.57
Cc1nc(C(=O)N2CCC(c3cc(CCO)n(C)n3)C2)co1 (stereo not drawn)	-13.45
CC1CCCN(CCNC(=O)c2ccn(-c3ccccc3)n2)C1 (stereo not drawn)	-61.61
CCN1C[C@@H]2CN(S(=O)(=O)c3cccs3)C[C@@H]2C1=O	62.25
CC(C)c1nc(C2CCCN2Cc2ccno2)no1 (stereo not drawn)	-9.3
c1ccc(Cn2cc3c(n2)C(CNCc2ccco2)OCC3)nc1 (stereo not drawn)	15.96
CCCOC1CCCN(C(=O)c2cnc(-c3csc(C)n3)nc2O)C1 (stereo not drawn)	-20.84
Cc1cc(N(C)C)nc(C2COCCN2Cc2csc(C)n2)n1 (stereo not drawn)	-27.45
CCc1nc(C)c(-c2nccn2CC2CCCCO2)[nH]1 (stereo not drawn)	54.75
Cc1cc(C(=O)N(C)Cc2cccs2)nc(N2CCOCC2)n1	-3.54
Cc1cc(C)cc(CNCCS(=O)(=O)N2CCOCC2)c1	-6.33
CNC(=O)CN1CC[C@H]2CN(C(=O)c3cccc(C)c3)C[C@H]2C1	30.63
CN(CCO)CC1COCCN1C(=O)C1CCCCC1 (stereo not drawn)	-23.4

SMILES	INHIBITION [%]
Cc1ccccc1OCC(=O)N1CCN(C2CCOC2=O)CC1 (stereo not drawn)	-42.29
CCO[C@H]1CO[C@@]2(CCCN(C(=O)c3ccc(OC)c(F)c3)C2)C1	52.36
CC(C)CC(=O)N1CC[C@H]2N(C)CC[C@@]2(C(=O)Nc2ccccc2)CC1	11.87
CN(C)CC1CN(c2ccc(C#N)cn2)CCO1 (stereo not drawn)	54.85
CN(Cc1ncc(C(C)(C)C)o1)C1CCCN(c2cccnn2)C1 (stereo not drawn)	51.21
Cc1noc(C)c1CN1CC[C@H]2OCC[C@@]2(C(=O)NC2CCCC2)C1	-6.61
N#Cc1cccc(S(=O)(=O)N2CCCCC2CCN2CCCC2)c1 (stereo not drawn)	-8.84
Cc1ccc(CCNC(=O)Nc2cc(C(F)(F)F)c[nH]c2=O)o1	-0.12
Cc1ccc(C(=O)N2C[C@H](NS(C)(=O)=O)[C@@H](C(C)C)C2)cc1F	-43.88
CCn1c(C)nnc1SCCNC(=O)Cn1cnc2ccccc2c1=O	38.67
Cc1cccc(=O)n1CCC(=O)N1CCC2(CC1)OCCCC2O (stereo not drawn)	62.96
c1cncc(COCC2CN(Cc3ccncc3)Cc3ccnn3C2)c1 (stereo not drawn)	-34.65
O=C(Nc1cccc(CNCc2cccs2)c1)C1CC1	62.82
Cc1ncccc1-c1cc2cccnc2n1CCCNC(=O)C(C)(C)C	24.98
CCOC(=O)CN(C)C1CCc2ccccc21 (stereo not drawn)	44.71
CN(C)C(=O)CNC(=O)c1nc(C2CC2)n(-c2ccccc2Cl)n1	65.76
Cc1cc(C(=O)N2CCN(C(=O)CCC3CCCCC3)CC2)n(C)n1	74.44
O=C(c1ccc(-c2nc[nH]n2)cc1)N1CC[C@H](CO)[C@@H](O)C1	-94.13
COCCN1C[C@@H]2[C@@H](OC)CCN(Cc3ccsc3)[C@@H]2C1	20.91
CCc1nnc(C(C)N2CCN(CCC(=O)NC3CC3)CC2)o1 (stereo not drawn)	35.61
N#CCSCC(=O)NCC1CCCCC1	-64.85
NC(=O)CCC1CCCN(Cc2cnc(N3CCCCC3)nc2)C1 (stereo not drawn)	44.23
CCOCC(=O)N1CCC2(CC1)COC(COCc1ccccn1)C2 (stereo not drawn)	18.05
COCCN1CCC2(CCC1=O)CN(c1ccnc(SC)n1)CCN2C (stereo not drawn)	1.85
Cc1ccc(CN2CCC3(CCC(=O)N3CC(=O)N(C)C)CC2)s1	22.71
CCc1noc(CN(CC)C(=O)CC2C(=O)NCCN2CC(C)(C)C)n1 (stereo not drawn)	43.6

SMILES	INHIBITION [%]
CCCOc1ccc(CC2=NC(C)(CO)CO2)cc1 (stereo not drawn)	-27.61
CCc1nc(C2CCCN(C(=O)C3=NN(CC)C(=O)CC3)C2)no1 (stereo not drawn)	53.19
Cc1cnc(CN(C)C2CCN(CC(=O)Nc3nccs3)C2)o1 (stereo not drawn)	23.24
CC(=O)N1CCC(CCNC(C)c2cc(C)cc(C)c2)CC1 (stereo not drawn)	8.03
Cn1cc(CN2CC3(CCN(C(=O)c4cscn4)C3)C2)cn1	-9.1
CNC(=O)CN1CCOCC12CCN(C(=O)c1ccccc1)CC2	-41.11
Cc1csc(N2CCN(C(=O)C(C)n3cncn3)CC2)n1 (stereo not drawn)	4.18
Cc1ccc2nnc(C(=O)NCCCn3cccn3)nc2c1	-41.49
COc1ccc(F)cc1CN1CCCC(c2cc(C(N)=O)[nH]n2)C1 (stereo not drawn)	30.91
Cc1noc(C)c1CN1CC[C@H]2OCC[C@@H](C(=O)NCC3CC3)[C@@H]2C1	6.04
Cc1cc(=O)[nH]c(NCCNC(=O)c2ccccc2N2CCCC2)n1	41.14
COc1ccccc1CN1CCC(c2nn(CCN)c3nccnc23)C1 (stereo not drawn)	-6.04
CC1CN(C(=O)NCCCn2cncn2)CCO1 (stereo not drawn)	-7.02
Cc1cccc(C(=O)NCc2ccc(N3CCCCCC3)nc2)n1	-26.87
O=C1CC(NCc2ccncc2)CN1Cc1cccc(F)c1 (stereo not drawn)	-12.82
Cc1nc(N2CCN(C)CC2)ncc1C(=O)N1CCCCCC1	-15.75
Cc1nc2ccccc2nc1CN1CCCC1Cn1cncn1 (stereo not drawn)	53.72
COCC(=O)N1CCCC(c2csc(NC(C)=O)n2)C1 (stereo not drawn)	15.73
O=C(CN1CCOC1=O)N1CCC2(CCc3ccccc32)CC1	55.36
CCc1noc(C)c1C(=O)N1CCCCC1Cn1cc(C)cn1 (stereo not drawn)	-11.2
Cc1ncc(S(C)(=O)=O)c(N(C)CCCc2cnn(C)c2)n1	13.95
Cn1c(=NC(=O)CSCC(=O)Nc2nccs2)sc2ccccc21	-29.3
Cc1ccc(Cl)cc1N1CCC(CNC(=O)CC(F)(F)F)C1 (stereo not drawn)	42.92
COCCOCC(=O)Nc1cc(C)ccc1F	12.56
CCn1nccc1CNC(=O)CCC1CCCC1	59.21
CN1CCC(Oc2ccc(NC(=O)c3ccccc3Br)cc2)CC1	16.64

SMILES	INHIBITION [%]
Cc1ccc2c(c1)C(=O)NCC1(CCN(C(=O)c3ccccn3)CC1)O2	38.12
Cc1ccc(CN(Cc2ccccn2)C(=O)CCC2CCCN(C)C2)s1 (stereo not drawn)	50.59
Cc1nn(C)c(N(C)C)c1CNCc1cccnc1N1CCOCC1	28.81
O=C(O)c1cc(S(=O)(=O)Nc2cc(F)ccc2F)cc2c1OCCO2	-41.21
Cc1cccc(N2CCN(CCNC(=O)C(C)n3cncn3)CC2)c1 (stereo not drawn)	12.88
O=C(NCCCc1nc(=O)[nH][nH]1)Nc1ccc(Cl)cc1	23.64
CCN(Cc1cccc(C(=O)Nc2c(C)cnn2C)c1)[C@H]1COC[C@@H]1O	20.36
CN(C)C(=O)NCc1cc2n(n1)CCCN(CC1[C@H]3CNC[C@@H]13)C2 (stereo partly drawn)	14.46
Cn1ncnc1NCc1ccccc1Cl	6.75
O=C(NCC1CC1)c1n[nH]c2c1CNCC2	5.69
O=C(NCCO)C1(Cc2ccccc2-c2ccncc2)CCOCC1	26.14
CCOC1CCC2(CCN(C(=O)c3csnn3)CC2)c2ccccc21 (stereo not drawn)	30.15
CCc1n[nH]c(C(=O)N2CCCC3(CN(C)C(=O)O3)C2)c1C (stereo not drawn)	51.9
Cc1ccc(C(=O)N2CC[C@H]3[C@H]2CCN3CC2CCOCC2)cc1F	-4.54
Fc1ccc(CNCc2nnc3n2CC(C(F)(F)F)CC3)cc1 (stereo not drawn)	0.85
N#CCCN(C(=O)CCc1cccnc1)c1ccc2c(c1)OCCO2	33.26
CNc1ncc(CN(C)C(=O)c2cccc(CC3CCNCC3)c2)cn1	52.98
Cc1nc(C)c(CN(C)C2CCN(C(=O)OC(C)(C)C)CC2)s1	73.62
CN1CCN(Cc2cn3c(n2)CN(C(=O)c2cccn2C)CC3)CC1	-36.65
COCC(=O)N1C[C@H]2CCCC(OCc3cccnc3)[C@H]2C1 (stereo partly drawn)	-34.83
Cc1cccc(C2CC(=O)Nc3c2c(=O)[nH]n3C(C)C)c1 (stereo not drawn)	-36.73
COc1ncc(NCc2cccc(C#N)c2)cc1C(N)=O	-7.69
CN1CCCC[C@@H]2[C@H]1[C@@H](c1ccccc1)CCN2C(=O)c1ccccc1	-60.34
Cc1cc(C)c2cc(C(=O)N3CCNC(=O)C3)[nH]c2c1	19.48
CCNC(=O)c1cnc(Cc2ccc(F)cc2)s1	6.55
